Source: PubChem BioAssay
VACV mCherry inh: qHTS for Stage-Specific Inhibitors of Vaccinia Orthopoxvirus: mCherry Reporter Primary qHTS. Vaccinia virus mCherry reporter infection, fluorescence. Potency, µM (series often up to 36.5 µM), inactives show at the top dose activity change, negative = inhibition, actives largely listed as inhibitors. 310,000 compounds, 0.63% hits. AID 720579, 2013; calls by dose curve; tested in A549 cells; further: nearly all actives have a fitted effect of over 35% in size
HCV inhibitor: qHTS Assay for Inhibitors of Hepatitis C Virus (HCV). 340,000 compounds, 3.4% hits. AID 651820, 2012. Potency, µM (doses to about 41.8 µM), inactives show top-dose activity change, negative = inhibition, hits mostly inhibitors. Huh7.5.1 HCVcc-Cre infection, luciferase reporter, 44 h; active means well fitted inhibition curve with a large enough effect; inconclusive means small, poorly fitted or top-dose-only effect, or another doubt; inactive means no such curve, though single readings can be large or run the other way
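HCVcc-Cre virus at an moi near 0.5 was added right after compound to cells cultured 4 h from seeding (1,000 cells/well). Luciferase activity was determined 44 h later, 15 min after substrate addition at RT.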
VACV Venus inh: qHTS for Stage-Specific Inhibitors of Vaccinia Orthopoxvirus: Venus Reporter Primary qHTS | Vaccinia virus Venus reporter expression, fluorescence | Potency, µM (titrated, usually from 36.5 µM), inactives show at the top dose activity change, negative = inhibition, actives largely listed as inhibitors | 330,000 compounds, 0.46% hits; calls by dose curve; tested in A549 cells; further: nearly all actives have a fitted effect of over 30% in size
Numbers without * were called inactive; i = inactive; ? = inconclusive; nt = no result given; [ ] = dose if it differs, or a comment. The list is not random: actives were taken first. Their share in the collection is about 3.3%. On the % scale 0 is the no-effect control and ±100 the full control effect; potency means the concentration at half of the fitted maximal effect.

SMILES | VACV mCherry inh | HCV inhibitor | VACV Venus inh
CCOC(=O)C1CCN(C(=O)c2cccc(C(=O)N3CCC(C(=O)OCC)CC3)c2)CC1 | -2.0% | 1.4% | -7.5%
C/C(=N\Nc1nncc2ccccc12)c1cccc(OC(F)F)c1 | ? | ? | -16.7%
COc1cc2ccccc2cc1C(=O)N(CCN(C)C)c1nc2c(OC)ccc(OC)c2s1 | -22.5% | ? | ?
COc1ccc(NC(=O)CC(CC(=O)O)c2cc(OC)c(OC)c(OC)c2)cc1 (stereo not drawn) | -3.1% | -15.7% | -7.9%
Cc1ccc(S(=O)(=O)N2C[C@H]3n4c(=O)ccc(=O)n4C[C@H](OC(=O)Nc4cccs4)[C@@]3(O)C2)cc1 | ? | nt | -23.6%
CCOc1ccccc1NC(=O)N1CCC(NC(=O)C2CCCCC2)CC1 | -4.1% | -1.3% | -2.5%
COC(=O)[C@]1(Cc2ccccc2)N[C@H](c2ccc(-c3ccc(F)cc3)cc2)[C@@H]2C(=O)N(C)C(=O)[C@@H]21 | -16.2% | 11.2µM* | ?
Cc1ccc(NC(=O)c2oc3ccc(S(=O)(=O)N4CCOCC4)cc3c2C)c(C)c1 | -11.2% | -3.0% | -14.3%
COCCCNC(=O)c1nn(C)c2c1CS(=O)(=O)c1ccccc1-2 | -8.2% | nt | -8.6%
CCOC(=O)c1cc(-c2ccc(C)cc2)n(CCC(=O)Nc2ccc(C(C)C)cc2)c1C | -11.8% | nt | -9.4%
C=C(C)CNC(=S)NN=C1c2ccccc2-c2ccccc21 | -11.4% | 11.2µM* | -7.0%
CC(C)(C)OC(=O)N1CCC(c2c(C(=O)NCCN3CCc4ccccc4C3)cnn2-c2ccc(F)cc2F)CC1 | -26.6% | nt | -27.4%
CCc1ccc(-n2c(=O)c3c4c(sc3n(CC(=O)NCCCOC)c2=O)CCCC4)cc1 | -11.0% | nt | -3.0%
COc1ccc(Oc2nc3ccccc3n3cccc23)cc1 | nt | 11.2µM* | -24.3%
O=C(Nc1ccc(-c2nc3ccc(NC(=O)c4cccs4)cc3[nH]2)cc1)c1cccs1 | 10.0% | ? | -20.5%
CC1CCC(NC(=O)c2ccc3c(c2)N(Cc2cccc(Cl)c2)C(=O)c2ccccc2S3=O)CC1 (stereo not drawn) | -2.4% | nt | -8.5%
CN(CC1CCCO1)S(=O)(=O)c1ccc(C(=O)Nc2ccc(S(N)(=O)=O)cc2)cc1 (stereo not drawn) | -10.9% | -2.2% | -6.6%
C[C@@H]1O[C@@H](OC[C@H]2O[C@@H](Oc3c(-c4ccc(OCCO)c(OCCO)c4)oc4cc(OCCO)cc(O)c4c3=O)[C@H](O)[C@@H](O)[C@@H]2O)[C@H](O)[C@H](O)[C@H]1O | -11.4% | nt | -3.5%
C/C=C/c1ccc(OCCn2nnc3ccccc32)c(OC)c1 | nt | -9.0% | nt
C#CCN1C=CC(=O)[C@@H](OC(=O)Nc2ccc(OC)cc2)[C@H]1c1ccccc1Br | -23.0% | -6.1%[8.37 µM] | -4.1%
CCCCN(CCCNC(=O)Cn1nc(CC)n2c(cc3sc(C)cc32)c1=O)Cc1ccccc1 | nt | 8.91µM* | nt
CC(=O)Nc1cccc(NC(=O)CSc2nc3c(c(=O)n(C)c(=O)n3C)n2C)c1 | i | -11.6% | -14.0%
COc1ccc(CNc2oc(-c3ccc(COc4ccc(OC)cc4)o3)nc2C#N)cc1 | -13.5% | nt | -0.1%
COc1cccc(NC(=O)Nc2cccnc2)c1 | nt | 19.3% | nt
Cc1ccc(N=C2C(=O)Nc3ccccc32)cc1 | -4.7% | -6.8% | -12.0%
SMILES | VACV mCherry inh | HCV inhibitor | VACV Venus inh
CCCN(N=Nc1cccc([N+](=O)[O-])c1)c1cccc([N+](=O)[O-])c1 | -13.6% | 1.12µM* | -10.9%
COc1ccccc1Nc1ncc(C(=O)N2CCN(Cc3ccc(OC)c(OC)c3OC)CC2)c2ccccc12 | -14.6% | 12.6µM* | -19.4%
COc1ccc(OC)c(CCNC(=O)CCc2nnc3ccc(N4CCOCC4)nn23)c1 | 14.5%[7.34 µM] | 2.0% | 18.6%[7.34 µM]
Clc1ccc2c(c1)nc1n2CCCC1 | -3.9% | 25.1µM* | -12.8%
COc1ccccc1N1CCN(Cc2nc(N)nc(Nc3ccc(C)c(Cl)c3)n2)CC1 | ? | 11.2µM* | ?
COc1cccc(CN2CCCC(c3nc(C)ncc3-c3ccc(F)cc3)C2)c1OC (stereo not drawn) | i | nt | -16.9%
Cc1nc(SCC(=O)N2CCN(c3ccccc3)CC2)c2oc3ccccc3c2n1 | nt | 10µM* | -15.6%
COC(=O)c1c(NC(=O)CCCOc2cccc(C)c2)sc2c1C(C(=O)OC)CC2 (stereo not drawn) | -4.7%[7.34 µM] | nt | -7.0%[7.34 µM]
COC(=O)c1cc(=O)n(-c2ccccc2)c(=Nc2ccccc2)s1 | ? | ? | 5.01µM*
NCCc1ccc(OCc2ccccc2)c(OCc2ccccc2)c1 | 17.8µM* | 7.94µM* | ?
COc1cc(S(=O)(=O)NCCCN2CCOCC2)ccc1Cl | i | 4.9% | -4.3%
Cc1ccc(S(=O)(=O)Nc2nc(-c3ccccc3)cs2)cc1 | -19.0% | 2.7% | -1.5%
CCOC(=O)c1c(C)[nH]c(C)c1S(=O)(=O)N1CCC(C(=O)NCc2ccc(F)cc2)CC1 | -10.9% | nt | -19.8%
CC(=O)Nc1ccc(NC(=O)C2CCCN(C(=O)c3ccc(Cl)cc3)C2)cc1 (stereo not drawn) | -20.3% | 21.2% | -8.9%
CCN1C(Br)=CCc2ccccc21 | -12.1% | nt | 4.2%
CC(=O)NNc1nc(-c2ccccc2)c2cc(Cl)ccc2n1 | -5.4% | nt | -13.4%
CCOc1ccc(Nc2nc(N)nc(CN3CCN(c4ccccc4F)CC3)n2)cc1 | -27.7% | -20.0% | ?
COc1ccc(OC)c(CCNc2ncnc3onc(-c4ccc(F)cc4)c23)c1 | -9.1% | nt | -14.9%
Cc1ccccc1NC(=O)CSCn1nnc2c(=O)[nH]c(Cc3ccc(F)cc3)nc21 | -5.4% | nt | -1.1%
CCn1c2ccccc2c2cc(C3C(C#N)=C(C)NC(C)=C3C#N)ccc21 | -7.0% | 11.2µM* | -17.5%
Cc1ccc(C(=O)Nc2ccc(-c3nc4ccccc4o3)cc2)cc1Cl | -10.8% | nt | -6.0%
O=C(Nc1cc2c3c(c1)CC(=O)N3CCC2)c1ccc(Br)cc1 | -23.5% | -9.1% | -17.9%
Cc1ccc(Nc2c(-c3ccccn3)nc3cc(C)ccn23)cc1 | ? | 2.82µM* | ?
O=C(Nc1ccc(N2CCOCC2)cc1)c1cc2c(s1)CCCC2 | -19.0% | 3.98µM* | -27.9%
COc1ccc(Nc2nc(-c3c(C)nc4ncccn34)cs2)cc1 | ? | 11.2µM* | ?
SMILES | VACV mCherry inh | HCV inhibitor | VACV Venus inh
Cc1cc(NC(=O)C2CCC2)n(-c2ccccn2)n1 | i | 10µM* | -16.3%
Fc1ccc(-c2nnn(Cc3ccccc3Cl)n2)cc1 | i | 2µM* | -2.3%
CCOC(=O)C1CCN(Cc2ccc(O)c3ncccc23)CC1 | nt | 10µM* | nt
Cc1c(C(C)C)c(=O)n(-c2ccc(S(=O)(=O)NC3CCCCC3)cc2)n1C | i | 5.01µM* | -9.0%
Nc1nnc(SCC(=O)Nc2sc3c(c2C(=O)c2ccccc2)CCCC3)s1 | -25.6% | ? | -13.8%
Cc1ccc2nc(NC(=O)C3CCN(c4ncnc5sc(C)c(C)c45)CC3)sc2c1 | i | 9.4% | -15.8%
CC(=O)N1c2ccc(S(=O)(=O)NCCC(=O)Nc3ccc(C)cc3Br)cc2CC1C (stereo not drawn) | -9.8% | nt | -9.5%
COc1ccccc1N1CCN(Cc2cc(=O)c(OCC(=O)NC3CCCC3)co2)CC1 | -12.5% | -4.2% | -7.2%
COc1ccc(CNC(=O)CSc2cccc3cccnc23)cc1 | 11.1% | 16.7% | 0.0%
